In PubChem BioAssay (NCATS):
Results filed as inconclusive are left out. Unmarked numbers belong to inactive results. The source made the active and inactive calls. The call rests on the fitted dose curve; in most records, active means well fitted inhibition curve with a large enough effect; inconclusive means small, poorly fitted or top-dose-only effect; inactive means flat fitted curve, though single readings scatter.

molecular target: Calcium and integrin-binding protein 1 (Homo sapiens) (UniProt Q99828); assay: Primary qHTS for Identification of Calcium Integrin Binding Protein 1 (CIB1) Competitor (AID 1508620); conditions: CIB1-GST / FITC-alphaIIb peptide fluorescence polarization; series mostly up to 114 µM; activity change, negative = inhibition: at the top concentration; further: top concentration of the series differs between compounds
Sequence (Q99828 whole entry, looked up): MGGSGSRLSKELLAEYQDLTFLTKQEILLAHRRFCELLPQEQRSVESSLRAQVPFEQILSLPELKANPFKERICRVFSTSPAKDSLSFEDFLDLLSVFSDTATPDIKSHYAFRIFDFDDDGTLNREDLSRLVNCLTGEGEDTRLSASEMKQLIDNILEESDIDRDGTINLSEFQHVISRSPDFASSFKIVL
Summary of the method: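 Fluorescence polarization competition: GST-tagged CIB1 (1 uM final) preincubated with compound 15 min at room temperature, then FITC-labelled alphaIIb peptide (100 nM final) added. After 15 min at room temperature, polarization read at Ex 480/Em 540.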
On the % scale 0 is the no-effect control and ±100 the full control effect.

Row | SMILES | activity change, negative = inhibition [%] | Potency
1 | Cc1ccc(CCCn2c(CCNC(=O)C3CCCCC3)nc3ccccc32)cc1 | -0.956 | –
2 | COc1ccc(C2c3ccc(OCc4ccccc4)cc3Oc3ncn(CCN4CCOCC4)c(=N)c32)cc1OC (stereo not given) | -0.183 | –
3 | COc1cc(OC)cc(-c2nnc3n2N=C(c2ccc(OC)c(OC)c2)CS3)c1 | -6.1 | –
4 | CS(=O)(=O)c1ccc(C(=O)OCC(=O)N2CCC(c3ccccc3)CC2)cc1[N+](=O)[O-] | -13.5 | –
5 | Cc1c(C(=O)OCc2ccco2)[nH]c2c1C(=O)CC(c1ccco1)C2 (stereo not given) | -10.1 | –
6 | Cc1cc2c(s1)c1cnn(Cc3cccc(C(F)(F)F)c3F)c(=O)c1n2C | -1.74 | –
7 | Cc1ccc(CNc2ccc(N3CCNCC3=O)cc2)cc1 | 2.31 | –
8 | COc1cccc(CNc2ccc(S(=O)(=O)Nc3ncc(C)s3)cc2)c1O | – | inactive
9 | O=S(=O)(c1ccc2c(c1)OCCO2)N1CCN(S(=O)(=O)c2cc(F)c(F)cc2F)CC1 | 5.19 | –
10 | CC(=O)Nn1c(C)nc2sc3c(c2c1=O)CCNC3 | -3.83 | –
11 | N#CN1CCC(N[S+](=O)([O-])c2cccc(F)c2)CC1 | 3.12 | –
12 | CCc1nnc2sc(-c3ccc(C)c(NC(=O)c4ccc(-c5cccc(Cl)c5)o4)c3)nn12 | 1.32 | –
13 | Cc1ccc2oc(NC3=NC4(CCCC4)C4=C(CCCC4=O)N3)nc2c1 | -6.35 | –
14 | O=C1CCc2cc(S(=O)(=O)Nc3ccccn3)ccc2N1 | 1.63 | –
15 | Cc1cc(N[S+](=O)([O-])c2cc3c(cc2Cl)NC(=O)CO3)ccc1Br | -6.83 | –
16 | Cc1cc(C)nc(NC(=S)N2CCN(c3cc(C#N)cc(C#N)c3)CC2)c1 | 0.406 | –
17 | Cc1ccc(NCc2ccc(O)c3ncccc23)c(F)c1 | 7.59 | –
18 | O=C(NC1CCCc2c1cnn2-c1ccc(F)cc1F)c1ccc(C(=O)c2ccccc2)cc1 (stereo not given) | 3.03 | –
19 | c1nc(NCc2ccc3c(c2)OCO3)c2cc(-c3ccoc3)ccc2n1 | 9.37 | –
20 | CCOC(=O)c1ccoc1-c1ccc2ncnc(NCCc3cnc[nH]3)c2c1 | 2.74 | –

Row | SMILES | activity change, negative = inhibition [%] | Potency
21 | O=S(=O)(NCC1CN(S(=O)(=O)c2ccc3c(c2)OCCO3)C1)c1c(F)cccc1F | 0.53 | –
22 | O=S1(=O)N=C(Sc2cc(C(F)(F)F)cc(C(F)(F)F)c2)c2ccccc21 | -13.3 | –
23 | O=C(OCC#CCSc1nnc(-c2cccc3ccccc23)o1)c1csc2ccccc12 | -0.559 | –
24 | Clc1cccc(CSc2nc3ncc(Br)cc3[nH]2)c1 | 7.18 | –
25 | Cc1noc(C)c1-c1ccc2ncnc(NCc3cccc(-c4ccccc4)c3)c2c1 | 4.75 | –
26 | Cc1cc(C)n2ncc(C(=O)Nc3ccc(Br)cc3)c2n1 | 1.73 | –
27 | Cc1ccc(C(=O)NCC(=O)OC(C(=O)Nc2cc(C(F)(F)F)ccc2Cl)c2ccccc2)cc1 (stereo not given) | -2.74 | –
28 | Fc1ccc(Nc2nc(-c3ccncc3)nc3ccccc23)cc1F | -3.73 | –
29 | COc1ccc(C(=O)Nc2ccc(-c3nc4ccccc4[nH]3)cc2)cc1F | 6.11 | –
30 | COc1ccccc1-c1nnc(SCC#CCOC(=O)c2ccc(F)cc2)o1 | 5.02 | –
31 | O=C(O)c1cccc(S(=O)(=O)N2CCN(S(=O)(=O)c3ccc4c(c3)OCCO4)CC2)c1 | 0.617 | –
32 | Cc1ccc(CCN2C(=O)c3ccc(C(=O)O)cc3C2=O)cc1 | -4.65 | –
33 | COc1cccc(Nc2nn3c(=O)c4ccccc4nc3s2)c1 | 4.13 | –
34 | Nc1cc(NC(=O)Nc2nnc(-c3ccncc3)s2)ccc1Cl | -5.78 | –
35 | O=C(COC(=O)CNC(=O)c1ccccc1)Nc1ccccc1Cl | -1.75 | –
36 | CC(C)c1ccccc1-c1ncc(N)c(NCc2ccc(-c3cccnc3)cc2)n1 | -2.2 | –
37 | Cc1cc(C)nc(NC(=S)N2CCN(c3cccc(Cl)c3Cl)CC2)c1 | -6.81 | –
38 | CC(=O)Nc1ccc(NC(=O)c2cnn3c(C)cc(C)nc23)cc1 | -3.54 | –
39 | Cc1ccnc(NC(=S)NCCNc2cccc(C(F)(F)F)c2)c1 | -4.66 | –
40 | O=C(NCCc1nc2ccccc2n1CCOc1cc(F)ccc1F)C1CCCCC1 | 5.81 | –
